Each structure is given as a SMILES string. Counter-ions that a name gives are not always drawn.

The test system of this experiment is Saccharomyces cerevisiae BY4741 SeMeCo community. Description: z-score of subpopulation abundance vs DMSO median, subpopulation auxotrophic for H; higher = larger share of this subpopulation than in DMSO controls. The note with it: 10 µM; 24 h; SM minimal medium; subpopulation (auxotrophy): H. The method, then: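 Fluorescent four-plasmid SeMeCo (self-establishing metabolically cooperating S. cerevisiae BY4741 community; plasmids pH-mRuby2, pL-mWasabi, pU-eCFP, pM-TagRFP657) was grown 24 h in minimal SM medium with each Selleck FDA-approved drug at 10 µM in 384-well plates. Cells were fixed and imaged by high-content confocal microscopy. For each auxotrophic subpopulation (and the prototroph), a z-score gives the deviation from the DMSO vehicle-control population median.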
For the molecule `O=C(N[C@H](CO)[C@H](O)c1ccc([N+](=O)[O-])cc1)C(Cl)Cl` [Chloramphenicol], the “z-score of subpopulation abundance” value is -0.01.

Consider `O=C(O)c1cc(=O)c2c(OCC(O)COc3cccc4oc(C(=O)O)cc(=O)c34)cccc2o1` [Disodium Cromoglycate], for which the “z-score of subpopulation abundance” value was -0.75.

Consider `CCN(CC)CCNC(=O)c1cc(Cl)c(N)cc1OC` [Metoclopramide], for which the “z-score of subpopulation abundance” value is -0.88.

For `O=C(O)c1cccnc1Nc1cccc(C(F)(F)F)c1` [Niflumic acid], the “z-score of subpopulation abundance” value was -0.77.

For `Cc1c(S(=O)(=O)O)oc2c1C(=O)C(=O)c1c-2ccc2c1CCCC2(C)C` [Tanshinone IIA sulfonate (sodium)], the “z-score of subpopulation abundance” value is 1.42.

As to `C=CC[N+]1([C@H]2C[C@H]3[C@@H]4CC[C@H]5C[C@H](O)[C@@H](N6CCOCC6)C[C@]5(C)[C@H]4CC[C@]3(C)[C@H]2OC(C)=O)CCCC1` [Rocuronium Bromide], the “z-score of subpopulation abundance” value was -0.21.

As to `C[C@H]1COc2c(N3CCN(C)CC3)c(F)cc3c(=O)c(C(=O)O)cn1c23` [Levofloxacin], the “z-score of subpopulation abundance” value is -0.42.

Turning to `COc1ccc2cc(CCC(C)=O)ccc2c1` [Nabumetone], the “z-score of subpopulation abundance” value is -1.58.

As for `Clc1ccc(COC(Cn2ccnc2)c2ccc(Cl)cc2Cl)cc1` (stereo not given) [Econazole], the “z-score of subpopulation abundance” value was determined as 20.3.

Regarding `CC(=O)NO` [Acetohydroxamic acid], the “z-score of subpopulation abundance” value worked out at 0.14.

For the molecule `CN1[C@@H]2CC[C@H]1C[C@@H](OC(c1ccccc1)c1ccccc1)C2` [Benztropine mesylate], the “z-score of subpopulation abundance” value was -0.75.

Take `C[C@@H]1C/C=C/C=C/C=C/C=C/[C@H](O[C@@H]2O[C@H](C)[C@@H](O)[C@H](N)[C@@H]2O)C[C@@H]2O[C@](O)(C[C@@H](O)C[C@H]3O[C@@H]3/C=C/C(=O)O1)C[C@H](O)[C@H]2C(=O)O` [Natamycin]: the “z-score of subpopulation abundance” value stood at 12.5.

With `CCN(CC)CC#CCOC(=O)C(O)(c1ccccc1)C1CCCCC1` (stereo not given) [Oxybutynin chloride], the “z-score of subpopulation abundance” value is -0.41.

As for `CCOC(=O)C1=C(COCCN)NC(C)=C(C(=O)OC)C1c1ccccc1Cl` (stereo not given) [Amlodipine Besylate], the “z-score of subpopulation abundance” value was found to be 3.81.

As to `Nc1ccc(S(=O)(=O)c2ccc(N)cc2)cc1` [Dapson], the “z-score of subpopulation abundance” value stood at 0.61.

`C[C@@H](O)[C@H]1C(=O)N2C(C(=O)OCOC(=O)C(C)(C)C)=C(SC3CN(C4=NCCS4)C3)[C@H](C)[C@H]12` [Tebipenem Pivoxil]: the “z-score of subpopulation abundance” value is -0.29.

Regarding `CN1CCN(CCCN2c3ccccc3Sc3ccc(Cl)cc32)CC1` [Prochlorperazine dimaleate salt], the “z-score of subpopulation abundance” value was determined as 1.05.

Turning to `COc1ccc2cc(C(=O)O)ccc2c1` [6-Methoxy-2-naphthoic acid], the “z-score of subpopulation abundance” value worked out at 2.01.

Turning to `CCC1(C)CC(=O)NC1=O` (stereo not given) [Ethosuximide], the “z-score of subpopulation abundance” value was -0.94.

As for `CC1(C)S[C@@H]2[C@H](NC(=O)[C@H](N)c3ccccc3)C(=O)N2[C@H]1C(=O)O` [Ampicillin sodium], the “z-score of subpopulation abundance” value is -0.9.

`CC(C)C(=O)c1c(C(C)C)nn2ccccc12` [Ibudilast]: the “z-score of subpopulation abundance” value is -1.02.

In the case of `Cc1nc(NC(=O)N2CCC[C@H]2C(N)=O)sc1-c1ccnc(C(C)(C)C(F)(F)F)c1` [Alpelisib (BYL719)], the “z-score of subpopulation abundance” value was found to be 0.36.

As for `COc1cc2c(cc1OC)[C@@H]1Cc3ccc(OC)c(OC)c3CN1CC2` [Rotundine], the “z-score of subpopulation abundance” value was found to be 0.05.

With `CCCNC(C)C(=O)Nc1ccccc1C` (stereo not given) [Prilocaine], the “z-score of subpopulation abundance” value is 0.48.

As for `CN(C)CCOc1ccc(/C(=C(/CCCl)c2ccccc2)c2ccccc2)cc1` [Toremifene Citrate], the “z-score of subpopulation abundance” value is 2.17.

As to `O=C(CCCN1CC=C(n2c(=O)[nH]c3ccccc32)CC1)c1ccc(F)cc1` [Droperidol], the “z-score of subpopulation abundance” value was -0.5.

Consider `CN(C)CCC[C@@]1(c2ccc(F)cc2)OCc2cc(C#N)ccc21` [Escitalopram Oxalate], for which the “z-score of subpopulation abundance” value was -0.42.

In the case of `CCCCCNC(=N)N/N=C/c1c[nH]c2ccc(OC)cc12` [Tegaserod Maleate], the “z-score of subpopulation abundance” value was 0.7.

Consider `C[N+]1(C)CCC(=C(c2ccccc2)c2ccccc2)CC1` [Diphemanil Methylsulfate], for which the “z-score of subpopulation abundance” value is -0.27.

With `CCCCN(CCCC)CC(O)c1cc(Cl)cc2c1-c1ccc(Cl)cc1/C2=C/c1ccc(Cl)cc1` (stereo not given) [Lumefantrine], the “z-score of subpopulation abundance” value came to 0.2.

With `Cc1cc(C)nc(NS(=O)(=O)c2ccc(N)cc2)n1` [Sulfamethazine], the “z-score of subpopulation abundance” value stood at 0.21.

`N=C(N)NC(=N)N1CCOCC1` [Moroxydine HCl]: the “z-score of subpopulation abundance” value was -0.19.

`C[C@@H]1O[C@@H]1P(=O)(O)O` [Fosfomycin Disodium]: the “z-score of subpopulation abundance” value was 0.63.

With `CCCCCOc1ccc(-c2cc(-c3ccc(C(=O)N[C@H]4C[C@@H](O)[C@@H](O)NC(=O)[C@@H]5[C@@H](O)[C@@H](C)CN5C(=O)[C@H]([C@H](O)CC(N)=O)NC(=O)[C@H]([C@H](O)[C@@H](O)c5ccc(O)c(OS(=O)(=O)O)c5)NC(=O)[C@@H]5C[C@@H](O)CN5C(=O)[C@H]([C@@H](C)O)NC4=O)cc3)no2)cc1` [Micafungin Sodium], the “z-score of subpopulation abundance” value came to 27.4.

With `O=C(Cn1cnnn1)N[C@@H]1C(=O)N2C(C(=O)O)=C(CSc3nncs3)CS[C@H]12` [Ceftezole], the “z-score of subpopulation abundance” value is -1.12.

With `CC(C)[C@H](N)C(=O)OCC(CO)OCn1cnc2c(=O)[nH]c(N)nc21` (stereo not given in full) [Valganciclovir HCl], the “z-score of subpopulation abundance” value was 0.09.

As for `CC[C@H](C)C(=O)O[C@H]1CCC=C2C=C[C@H](C)[C@H](CC[C@@H]3C[C@@H](O)CC(=O)O3)[C@H]21` [Mevastatin], the “z-score of subpopulation abundance” value is -0.21.

As to `Oc1ccc(Cl)c2cccnc12` [Cloxiquine], the “z-score of subpopulation abundance” value was 13.1.

Take `OCCOCCN1CCN(C2=Nc3ccccc3Sc3ccccc32)CC1` [Quetiapine Fumarate]: the “z-score of subpopulation abundance” value is -0.24.

Take `CSc1nc2cc(Cl)c(Oc3cccc(Cl)c3Cl)cc2[nH]1` [Triclabendazole]: the “z-score of subpopulation abundance” value turned out to be 5.63.

Source of the values: the supplement of paper PMC8975748.
